Experimental data reported in the supplement of paper PMC6089552.
Among all 3,200 compounds or so, about 300 (9.4%) showed activity. The sample holds actives, similar compounds and a random draw of the others, so the mix is not that of the screen.

Tested on: A673/TR/shEF
Test: cell viability (LOESS-normalised, relative to median of negative controls) (log2 ratio); higher = more viable cells (less compound effect), active = hit call of the paper (over 3 MAD below the median)
Conditions: treatment time: 72 h
Procedure, shortened: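 Doxycycline, present or absent from 24 h before compounds, was used to induce EWS-FLI1 shRNA knockdown in A673/TR/shEF Ewing sarcoma cells at 1,500 per well in 384-well plates. Cells then received library compounds at two or more concentrations, or DMSO controls, for three days. Viability was measured by CellTiter-Glo luminescence on an Envision reader, and per-plate LOESS correction, division by the negative-control median and log2 transformation followed.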

[1] = 0.25 µM, library screen: screen1, EWS-FLI1 expression: high (no doxycycline)
[2] = 0.25 µM, library screen: screen1, EWS-FLI1 expression: low (doxycycline-induced shRNA knockdown)
[3] = 0.25 µM, library screen: screen2, EWS-FLI1 expression: high (no doxycycline)
[4] = 0.25 µM, library screen: screen2, EWS-FLI1 expression: low (doxycycline-induced shRNA knockdown)
[5] = 2.5 µM, library screen: screen1, EWS-FLI1 expression: high (no doxycycline)
[6] = 2.5 µM, library screen: screen1, EWS-FLI1 expression: low (doxycycline-induced shRNA knockdown)
[7] = 2.5 µM, library screen: screen2, EWS-FLI1 expression: high (no doxycycline)
[8] = 2.5 µM, library screen: screen2, EWS-FLI1 expression: low (doxycycline-induced shRNA knockdown)
[9] = 0.103 µM, library screen: screen3, EWS-FLI1 expression: high (no doxycycline)
[10] = 0.103 µM, library screen: screen3, EWS-FLI1 expression: low (doxycycline-induced shRNA knockdown)
[11] = 0.308 µM, library screen: screen3, EWS-FLI1 expression: high (no doxycycline)
[12] = 0.308 µM, library screen: screen3, EWS-FLI1 expression: low (doxycycline-induced shRNA knockdown)
[13] = 0.926 µM, library screen: screen3, EWS-FLI1 expression: high (no doxycycline)
[14] = 0.926 µM, library screen: screen3, EWS-FLI1 expression: low (doxycycline-induced shRNA knockdown)
[15] = 2.8 µM, library screen: screen3, EWS-FLI1 expression: high (no doxycycline)
[16] = 2.8 µM, library screen: screen3, EWS-FLI1 expression: low (doxycycline-induced shRNA knockdown)
[17] = 8.3 µM, library screen: screen3, EWS-FLI1 expression: high (no doxycycline)
[18] = 8.3 µM, library screen: screen3, EWS-FLI1 expression: low (doxycycline-induced shRNA knockdown)
[19] = 25 µM, library screen: screen3, EWS-FLI1 expression: high (no doxycycline)
[20] = 25 µM, library screen: screen3, EWS-FLI1 expression: low (doxycycline-induced shRNA knockdown)

Measured: cell viability (log2)

NCCc1ccc(O)cc1
inactive: [1] 0.0239 | [2] 0.0662 | [3] 0.157 | [4] 0.123 | [5] 0.134 | [6] 0.0729 | [7] 0.116 | [8] 0.0531

NCCc1ccc(S(=O)(=O)F)cc1
inactive: [4] 0.067 | [7] -0.0377 | [8] 0.0161
active: [3] -0.0889

COc1cc(CCN)ccc1O
inactive: [3] 0.212 | [4] 0.0815 | [7] 0.12 | [8] 0.0385

COc1ccc2c(c1O)-c1c3c(cc4c1[C@H](C2)N(C)CC4)OCO3
inactive: [3] 0.104 | [4] 0.0658 | [7] 0.0733 | [8] 0.132

COc1cc([C@@H]2c3cc4c(cc3[C@H](OC(C)=O)[C@H]3COC(=O)[C@H]23)OCO4)cc(OC)c1OC
active: [1] -3.77 | [2] -0.983 | [5] -3.58 | [6] -1.13

COc1cc([C@@H]2c3cc4c(cc3[C@H](O)[C@H]3COC(=O)[C@H]23)OCO4)cc(OC)c1OC
inactive: 0.025 µM, library screen: screen2, EWS-FLI1 expression: high (no doxycycline) 0.106 | 0.025 µM, library screen: screen2, EWS-FLI1 expression: low (doxycycline-induced shRNA knockdown) 0.109 | [3] 0.0134 | [4] 0.0379
active: [1] -3.56 | [2] -1.09 | [5] -4.23 | [6] -0.986 | [7] -1.33 | [8] -0.175 | 25 µM, library screen: screen2, EWS-FLI1 expression: high (no doxycycline) -2.9 | 25 µM, library screen: screen2, EWS-FLI1 expression: low (doxycycline-induced shRNA knockdown) -0.496

COc1cc([C@@H]2c3cc4c(c(O)c3C[C@H]3COC(=O)[C@@H]32)OCO4)cc(OC)c1OC
active: [5] -3 | [6] -0.852
inactive: [1] 0.0843 | [2] 0.0231

COc1cc([C@@H]2c3cc4c(cc3[C@H](O)[C@H]3COC(=O)[C@@H]23)OCO4)cc(OC)c1OC
inactive: [1] 0.0302 | [2] 0.00961
active: [5] -2.1 | [6] -0.572

COc1ccc2c(c1OC)C(=O)O[C@H]2[C@H]1c2cc3c(cc2CCN1C)OCO3
inactive: [1] 0.11 | [2] 0.0969 | [5] -0.0012 | [6] 0.0503

COc1ccc2c(c1OC)C(=O)O[C@H]2[C@@H]1c2cc3c(cc2CCN1C)OCO3
inactive: [3] 0.0965 | [4] 0.0835 | [7] 0.18 | [8] 0.113

CCCN(CCC)[C@@H]1CCc2c(F)ccc(O)c2C1
inactive: [3] 0.13 | [4] 0.0763 | [7] 0.181 | [8] 0.101

O=C1NCN(c2ccccc2)C12CCN(CC1COc3ccccc3O1)CC2 (stereo unspecified)
inactive: [3] 0.177 | [4] 0.0806 | [7] 0.104 | [8] 0.0692

C/C=C(\C)C(=O)O[C@H]1C[C@@H](OC(C)=O)[C@@]2(C(=O)OC)CO[C@H]3[C@@H](O)[C@@](C)([C@]45O[C@@]4(C)[C@H]4C[C@@H]5O[C@@H]5OC=C[C@@]54O)[C@H]4[C@]1(CO[C@]4(O)C(=O)OC)[C@@H]32
inactive: [1] 0.103 | [2] 0.0233 | [5] 0.139 | [6] -0.02

Cc1cccc(C)c1NC(=O)CN1CCCC1=O
inactive: [9] 0.119 | [10] -0.000586 | [11] 0.107 | [12] 0.118 | [13] 0.135 | [14] 0.0891 | [15] 0.156 | [16] 0.0751 | [17] 0.15 | [18] 0.0489 | [19] 0.154 | [20] 0.0876

O=c1ccc2cc(O[C@@H]3OC(CO)[C@@H](O)C(O)C3O)c(O)cc2o1 (stereo partly specified)
inactive: [1] 0.0986 | [2] -0.0879 | [5] 0.201 | [6] 0.107

CC(C)N(C(=O)SCC(Cl)=C(Cl)Cl)C(C)C
inactive: [1] 0.0806 | [2] 0.0889 | [5] -0.00898 | [6] 0.0996

CC1=C2C[C@H]3[C@@H](CC=C4C[C@@H](O)CC[C@@]43C)[C@@H]2CC[C@]12O[C@@H]1C[C@H](C)CN[C@H]1[C@H]2C
inactive: [9] 0.00521 | [10] 0.0036 | [11] 0.012 | [12] 0.0389 | [13] -0.00313 | [14] 0.0472 | [15] 0.0157 | [16] 0.0183 | [17] -0.0322 | [18] 0.102 | [19] -0.00963 | [20] 0.053

Cc1cccc(CN2CCN(Cc3ccc(F)cc3)CC2)c1
inactive: [1] 0.0688 | [2] 0.0518 | [5] 0.143 | [6] 0.0989

C[C@H]1OC[C@@H](C[N+](C)(C)C)O1
inactive: [3] 0.185 | [4] 0.123 | [7] 0.146 | [8] 0.0964

C[C@H]1O[C@@H](C[N+](C)(C)C)CS1
inactive: [3] 0.209 | [4] 0.0237 | [7] -0.0233 | [8] 0.035

O=C(OC1CC2CCC(C1)[N+]21CCCC1)C(O)(c1ccccc1)c1ccccc1 (stereo unspecified)
inactive: [9] 0.0271 | [10] 0.0529 | [11] 0.0379 | [12] 0.0384 | [13] -0.0177 | [14] 0.0427 | [15] 0.0921 | [16] 0.0957 | [17] 0.022 | [18] 0.0679 | [19] 0.0665 | [20] 0.0295

C=C1[C@H]2CCC3[C@@](CC[C@@H]4[C@H](C(=O)O)C[C@@H](O[C@H]5O[C@H](CO)[C@@H](OS(=O)(=O)O)[C@H](OS(=O)(=O)O)[C@H]5OC(=O)CC(C)C)C[C@@]34C)(C2)[C@H]1O (stereo partly specified)
inactive: [1] 0.138 | [2] 0.098 | [5] 0.0683 | [6] 0.0267

COc1nc(NC(C)C)nc(NC(C)C)n1
inactive: [1] -0.00161 | [2] 0.0381 | [5] 0.104 | [6] 0.186

COC(=O)/C=C(\C)OP(=O)(OC)OC
inactive: [1] -0.00893 | [2] -0.0133 | [5] 0.034 | [6] 0.0603

CCC(C)C(OC(C)=O)C(=O)O[C@H]1[C@H](O)C2[C@@]3(C)C=CC(=O)C(C)(C)C3C[C@@H](OC(=O)C(O)C(C)C)[C@@]2(C)[C@@]23O[C@@H]2C[C@@H](c2ccoc2)[C@]13C (stereo partly specified)
inactive: [1] 0.0564 | [2] 0.0957 | [5] 0.0934 | [6] 0.141

CN(C)[C@@H]1C(=O)C(C(N)=O)=C(O)[C@@]2(O)C(=O)C3=C(O)c4c(O)cccc4[C@@](C)(O)[C@H]3C[C@@H]12
active: [1] -0.127
inactive: [2] 0.111 | [5] -0.0332 | [6] 0.155

CN(C)[C@@H]1C(=O)C(C(N)=O)=C(O)[C@@]2(O)C(=O)C3=C(O)c4c(O)cccc4[C@@](C)(O)[C@H]3[C@H](O)[C@@H]12
inactive: [9] 0.0702 | [10] 0.0143 | [1] 0.0991 | [2] 0.163 | [11] 0.0382 | [12] 0.159 | [13] 0.119 | [14] 0.101 | [5] 0.158 | [6] 0.172 | [15] 0.158 | [16] 0.126 | [17] 0.103 | [18] 0.0656 | [19] 0.0616 | [20] 0.0848

CN1Cc2c(ccc3c2OCO3)[C@@H]2[C@H]1c1cc3c(cc1C[C@@H]2O)OCO3
inactive: [1] 0.0821 | [2] 0.0876 | [5] -0.0483 | [6] 0.0764

Ic1ccccc1CN[C@H]1C2CCN(CC2)[C@H]1C(c1ccccc1)c1ccccc1
inactive: [3] 0.128 | [4] 0.206 | [7] 0.245 | [8] 0.191

CC1(C)C(=O)C=C[C@]2(C)C1=C(O)C(=O)[C@@]1(C)[C@H]2CC[C@]2(C)[C@@H](c3ccoc3)C[C@@H]3O[C@]312
inactive: [1] 0.0131 | [2] 0.0981 | [5] -0.0522 | [6] 0.0901

CCCC(C)C1(CC)C(=O)NC(=S)NC1=O (stereo unspecified)
inactive: [1] 0.047 | [2] -0.0503 | [5] 0.164 | [6] 0.136

CNC(=O)Oc1cccc2c1OC(C)(C)O2
inactive: [1] 0.147 | [2] 0.159 | [5] 0.155 | [6] 0.0893

CCCCCC[C@H]1C(=O)O[C@H](C)[C@H](NC(=O)c2cccc(NC=O)c2O)C(=O)O[C@@H](C)[C@@H]1OC(=O)CC(C)C
active: [1] -0.888 | [2] -0.636 | [5] -1.71 | [6] -0.774

Cc1ccc2cc3c(ccc4ccccc43)c3c2c1CC3
inactive: [1] 0.0577 | [2] -0.00243 | [5] 0.111 | [6] 0.12

CC(C)Oc1cccnc1N(C)C1CCN(Cc2ccc(I)cc2)CC1
inactive: [3] 0.0944 | [4] 0.0215 | [7] 0.21 | [8] 0.0697

CC(C)N(C(=O)CCl)c1ccccc1
inactive: [1] 0.0295 | [2] 0.0848 | [5] 0.154 | [6] 0.0575

O=C(O)CNCP(=O)(O)O
inactive: [1] 0.0875 | [2] 0.0822 | [5] 0.124 | [6] 0.106

NCC(O)c1cc(O)c(O)cc1F (stereo unspecified)
inactive: [3] 0.233 | [4] 0.183 | [7] 0.0966 | [8] 0.0732

CC(=O)Oc1ccc(Cl)c2cccnc12
inactive: [1] 0.106 | [2] 0.136 | [5] 0.0698 | [6] 0.0992

CNc1ccccc1C(=O)O
inactive: [1] 0.0696 | [2] 0.0258 | [5] 0.131 | [6] 0.00755

CCCCOC(=O)c1ccccc1C(=O)OCCCC
inactive: [1] 0.118 | [2] 0.0394 | [5] 0.0831 | [6] -0.283

C[CH2][Hg][S]c1ccccc1C(=O)O
inactive: [2] -0.123
active: [1] -0.15 | [5] -3.6 | [6] -2.98
